Screening results as filed in PubChem BioAssay.
SENP7 block = inhibitors of human SENP7 protease. recombinant SENP7, Z-RLRGG-aminoluciferin luminescence, 40 min. 330,000 compounds, 1.5% hits. inhibition, % at 5 µM;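 active = inhibition above about 50% at the single test dose, limit read from the data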;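 also: plate controls were DMSO with enzyme for no effect and no enzyme buffer wells for full effect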
HSP90 inh = blocks HSP90-mediated luciferase refolding in reticulocyte lysate | Rabbit reticulocyte lysate, luciferase refolding luminescence, 3 h | inhibition, % at 5.6 µM | 290,000 compounds, 0.91% hits;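 active = inhibition above the screen-wide mean plus 3 SD, computed separately per campaign, cut at about 16% in these data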;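 also: 0% = DMSO wells and 100% = 60 µM geldanamycin wells; inhibitors lower the luminescence because luciferase stays unfolded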
LGR2 inh = Drosophila LGR2 receptor signaling inhibition; inhibition, % at 9.99 µM; 380,000 compounds, 0.35% hits; HEK293 LGR2, CRE-luciferase, bursicon-stimulated, 4 h;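 active = drop in luminescence signal, shown as inhibition above about 50% in the replicate tests, limit read from the data, passing the limit was not always enough; inconclusive = probably only some replicates passing the limit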;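 also: agonist challenge used bursicon conditioned medium at about half maximal strength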
SENP8 block-1 = blocks the human protease SENP8 | Q96LD8 | inhibition, % at 10 µM | purified SENP8, Z-RLRGG-aminoluciferin cleavage, luminescence | 330,000 compounds, 1.2% hits; in the data active = inhibition above about 50%
SENP8 block-2 = blocks human SENP8 cleavage of Nedd8 substrate | Q96LD8 | recombinant SENP8, Nedd8 substrate fluorescence | inhibition, % at 20 µM | 360,000 compounds, 0.64% hits; in the data active = inhibition mostly above about 40%, no sharp cut-off; inactive = mostly below about 27%
SENP6 block = blocks the human protease SENP6; Q9GZR1; 330,000 compounds, 1.8% hits; inhibition, % at 10 µM; AID 2599; Recombinant SENP6 catalytic domain, aminoluciferin luminescence;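 active = inhibition above about 50% at the single tested dose, limit read from the data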;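 also: plate controls were DMSO wells with enzyme for no effect and DMSO wells lacking enzyme for full effect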
Target sequence (Q9GZR1 628-1112 limits assumed): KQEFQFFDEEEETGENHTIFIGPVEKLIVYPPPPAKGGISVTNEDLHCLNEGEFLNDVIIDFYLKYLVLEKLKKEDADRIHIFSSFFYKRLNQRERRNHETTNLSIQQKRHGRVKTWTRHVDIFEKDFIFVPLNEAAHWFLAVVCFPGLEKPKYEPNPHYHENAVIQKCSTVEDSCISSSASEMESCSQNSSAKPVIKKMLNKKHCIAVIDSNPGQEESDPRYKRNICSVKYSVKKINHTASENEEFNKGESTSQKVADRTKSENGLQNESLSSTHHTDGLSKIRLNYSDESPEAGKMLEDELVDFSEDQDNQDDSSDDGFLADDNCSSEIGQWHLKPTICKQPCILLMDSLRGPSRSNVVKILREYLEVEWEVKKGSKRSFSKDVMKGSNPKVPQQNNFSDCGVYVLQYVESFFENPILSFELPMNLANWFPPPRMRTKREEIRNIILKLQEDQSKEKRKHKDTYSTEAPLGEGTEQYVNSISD
HSP90 inh confirm = HSP90 inhibition, confirmation assay. shares compounds with HSP90 inh. rabbit reticulocyte lysate, luciferase refolding luminescence, 3 h. inhibition, % at 5.9 µM. 2,300 compounds, 64% hits. AID 1846; in the data active = inhibition above about 18%;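 also: 0% = vehicle wells and 100% = reference inhibitor wells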
FLuc counter = blocks native firefly luciferase in HSP90 counter-screen. shares compounds with HSP90 inh. purified native firefly luciferase, luminescence. inhibition, % at 5.9 µM. 2,300 compounds, 48% hits;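 active = inhibition above the mean inhibition of all tested sample wells plus 3 SD, cut at about 10% in these data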;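 also: 0% = DMSO with luciferase and 100% = wells lacking luciferase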
SENP8 confirm = confirmation of human SENP8 protease inhibitors. shares compounds with SENP7 block. Recombinant SENP8, Z-RLRGG-aminoluciferin luminescence, 60 min. inhibition, % at 12.5 µM. 6,200 compounds, 40% hits. AID 488912;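 active = mean inhibition across replicates above about 50%, limit read from the data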
SENP6 conf = human SENP6 inhibition, confirmed. shares compounds with SENP7 block. recombinant SENP6, Z-RLRGG-aminoluciferin luminescence. inhibition, % at 12.5 µM. 6,200 compounds, 58% hits
SENP7 conf = human SENP7 inhibition, confirmed; shares compounds with SENP7 block; recombinant SENP7, Z-RLRGG-aminoluciferin luminescence, 40 min; inhibition, % at 12.5 µM; 6,200 compounds, 69% hits
Casp3 SENP sel = inhibits human caspase-3 in SENP selectivity test | shares compounds with SENP7 block | purified caspase-3, Z-DEVD-aminoluciferin luminescence, 60 min | inhibition, % at 12.5 µM | 6,200 compounds, 60% hits | AID 488918;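 active = mean inhibition above about 50%, limit read from the data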;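 also: plate controls were enzyme with DMSO for no effect and wells without caspase-3 for full effect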
Target sequence (P42574 28-227 limits assumed): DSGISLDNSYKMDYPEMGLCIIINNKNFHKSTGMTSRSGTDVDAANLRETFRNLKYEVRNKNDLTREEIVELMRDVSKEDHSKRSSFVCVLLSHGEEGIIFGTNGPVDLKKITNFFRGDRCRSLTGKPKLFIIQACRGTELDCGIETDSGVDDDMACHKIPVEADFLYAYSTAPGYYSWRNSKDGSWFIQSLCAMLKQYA
SENP luc ctr = counter-screen for SENP inhibitors: luminescence interference; Pre-incubated SENP8/Z-RLRGG-aminoluciferin, luciferase luminescence interference; shares compounds with SENP7 block; 6,200 compounds, 39% hits; inhibition, % at 12.5 µM; AID 488919;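 active = mean inhibition above about 50% when retested at one dose, limit read from the data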;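 also: plate controls were DMSO wells with completed reaction for no effect and substrate without enzyme for full effect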
The depositor's hits bear a star; ? = inconclusive; . = no result shown. This is a sample that favours compounds with a hit; in the whole collection about 2.3% have one here.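 The calls were made as follows, unless noted: active = mean inhibition above about 50% in the one-dose retest (limit read from the data); inactive = the rest.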

SMILES	SENP7 block	HSP90 inh	LGR2 inh	SENP8 block-1	SENP8 block-2	SENP6 block	HSP90 inh confirm	FLuc counter	SENP8 confirm	SENP6 conf	SENP7 conf	Casp3 SENP sel	SENP luc ctr
C/C(=N\NC(=O)c1n[nH]c2c1CCC2)c1cccs1	87*	33*	.	82*	27	87*	84*	72*	13	5	-8	10	1
CCCNC(=O)C[C@H]1CC[C@@H]2[C@@H](COc3ccc(NC(=O)c4ccc(OC)cc4)cc3C(=O)N2C)O1	.	.	3	.	.	.	.	.	.	.	.	.	.
CC(=O)COC(=O)c1ccc2noc(-c3ccccc3)c2c1	9	20*	-37	6	-48	12	5	-12	.	.	.	.	.
COC(=O)C[C@H]1CC[C@@H](NS(=O)(=O)c2ccccc2F)[C@@H](CO)O1	.	.	-4	.	.	.	.	.	.	.	.	.	.
CN(C)c1ccc(/C=C(\C#N)c2ccccn2)cc1	99*	66*	93*	96*	4	96*	84*	78*	98*	99*	102*	97*	72*
CCC(=O)Nc1ccc2c(c1)OC[C@H](C)N(C(=O)NC(C)C)C[C@@H](C)[C@H](OC)CN(C)C2=O	.	.	-23	.	.	.	.	.	.	.	.	.	.
O=[N+]([O-])c1ccc(Sc2ccccn2)nc1	10	1	.	-2	11	2	.	.	.	.	.	.	.
COc1ccc(S(=O)(=O)N(C)C[C@@H]2Oc3ccc(NS(=O)(=O)c4ccc(F)cc4)cc3CC(=O)N([C@H](C)CO)C[C@@H]2C)cc1	.	.	12	.	.	.	.	.	.	.	.	.	.
CN(C)c1ccc(/C=c2\sc3n(c2=O)CCCN=3)cc1	68*	18*	.	74*	-14	87*	65*	52*	87*	84*	95*	85*	76*
Cc1nn(-c2ccccc2)c(C)c1/C=N/NC(=O)CSc1nnc(-c2ccccc2)n1-c1ccc(Cl)cc1	4	-4	20	1	8	-15	.	.	.	.	.	.	.
OC[C@H]1[C@@H](c2ccccc2)C2(CN(Cc3ccccc3)C2)N1Cc1ccncc1	.	.	9	.	.	.	.	.	.	.	.	.	.
O=C1/C(=C/c2cccnc2)CC/C1=C\c1cccnc1	-13	0	8	-5	28	-2	.	.	.	.	.	.	.
CCOCCCNC(=O)/C(C#N)=C/c1cc(OC)c(O)c([N+](=O)[O-])c1	-2	7	34	4	22	1	.	.	.	.	.	.	.
O=C(CCCc1ccccc1)Nc1cccc(C(=O)O)c1	93*	61*	82*	82*	8	89*	71*	75*	93*	93*	100*	50	92*
COc1ccc2cc3cc(C(=O)NC4CC4)sc3nc2c1	85*	21*	?	71*	-401	90*	47*	29*	6	81*	99*	93*	13
CC(=O)/C(N=Nc1ccc2c(c1)OCCO2)=C(\C)O	82*	25*	13	75*	18	79*	45*	56*	81*	80*	96*	92*	60*
C[C@H](CO)N1C[C@H](C)[C@@H](CN(C)C)OCCCC[C@H](C)Oc2ccc(NS(=O)(=O)c3ccccc3)cc2C1=O	.	.	-2	.	.	.	.	.	.	.	.	.	.
Cc1ccc2c(c1)COc1c3ccc(C(=O)O)cc3nn1-2	100*	96*	?	95*	-68	95*	94*	79*	96*	96*	101*	97*	95*
CN=C1S/C(=C\c2cc(C)n(-c3ccccc3F)c2C)C(=O)N1C	66*	49*	35	63*	-14	42	65*	63*	86*	88*	96*	70*	74*
c1ccc2nc(-c3ccc(N4CCOCC4)cc3)ccc2c1	97*	27*	.	81*	-281	93*	80*	71*	66*	80*	93*	76*	39
CN(C)c1ccc(/C=N/Nc2nc3ccccc3o2)cc1	97*	45*	67*	77*	-291	78*	63*	62*	22	79*	97*	44	11
COc1cccc(NC(=O)N(C)C[C@H]2Oc3cc(C#Cc4ccc(F)cc4)ccc3S(=O)(=O)N([C@H](C)CO)C[C@@H]2C)c1	.	.	7	.	.	.	.	.	.	.	.	.	.
OC1(C#CCCN2CCCCC2)c2ccccc2-c2ccccc21	0	-3	14	9	13	2	.	.	.	.	.	.	.
O=C(NC1CCCCC1)N1CC(=O)N2[C@H](C1)[C@@H](c1ccc(-c3ccccc3)cc1)[C@@H]2CO	.	.	-14	.	.	.	.	.	.	.	.	.	.
N/C(=N\OC(=O)c1cccc(Cl)c1)c1ccncc1	7	2	.	3	14	-26	.	.	.	.	.	.	.
SMILES	SENP7 block	HSP90 inh	LGR2 inh	SENP8 block-1	SENP8 block-2	SENP6 block	HSP90 inh confirm	FLuc counter	SENP8 confirm	SENP6 conf	SENP7 conf	Casp3 SENP sel	SENP luc ctr
Cc1cc(C(=O)CSc2nnc3ccccn23)c(C)n1-c1ccccc1	52*	62*	98*	37	6	62*	86*	79*	35	36	79*	79*	61*
COc1cc(SC)ccc1C(=O)Nc1ccc(Cl)cn1	96*	26*	100*	87*	-7	14	90*	84*	-1	0	2	0	-3
O=C(O)c1ccc(N/N=C/c2ccc3c(c2)OCO3)cc1	100*	82*	101*	98*	-244	97*	94*	88*	99*	100*	103*	98*	98*
CCCNC(=O)Nc1ccc2c(c1)C(=O)N(C)C[C@@H](OC)[C@H](C)CN(CCC(F)(F)F)[C@H](C)CO2	.	.	-4	.	.	.	.	.	.	.	.	.	.
Cc1ccc(NC(=O)c2cc(C)n(-c3ccccc3)c2C)cc1	72*	75*	.	67*	16	86*	85*	83*	86*	85*	97*	73*	43
CO[C@@H]1CN(C)C(=O)c2cc(NC(=O)C3CCCCC3)ccc2OC[C@H](C)N(C)C[C@@H]1C	.	.	-8	.	.	.	.	.	.	.	.	.	.
Cc1cc(/C=C2\SC(=O)N(C)C2=O)c(C)n1-c1ccc(O)cc1	-1	48*	42	16	-93	61*	64*	63*	74*	72*	84*	30	69*
